{"source": "the supplement of paper PMC6555819"}
{"system": "LXRa homodimer (NR concentration 270 nM)", "experiment": "PBM binding z-score (relative to random genomic background probes); higher = stronger binding; sequences stand for … in GC…GCGATTGACAGCGTAGAATGAAGG", "summary_of_the_method": "(§1)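 Binding z-scores take random background probes as their reference. They come from custom Agilent 4×180K protein-binding microarrays incubated 1 h with ligand-free nuclear receptor dimers, with antibodies against each partner (one per run) detecting binding. Scanned fluorescence was regression-normalized.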"}
{"sequence": "ACTCGGAGGACAAGGGTCAGAGCTACGCCAGTGA", "PBM binding z-score": -0.11}
{"sequence": "AGAATTAGGTTATACGTAGATCAGGGAAGAAAGT", "PBM binding z-score": 0.321}
{"sequence": "ATATGTAGGTTATCGGTTCATTCAGTTTGCGCAT", "PBM binding z-score": 1.33}
{"sequence": "TCTGCTAGGTCAGTTGGTAAGCTAACGAGCTGCC", "PBM binding z-score": -1.01}
{"sequence": "ACTAGCAGGCCAAGGGTCACTCAGGATTAGTCCG", "PBM binding z-score": 0.0255}
{"sequence": "CCTAGAAGGCCAGGGTCACTCAAGCATTTCGCTT", "PBM binding z-score": -0.266}
{"sequence": "ATCTCTAGGTAAAGTTCAGTGTAAGATCGATAGA", "PBM binding z-score": 2.27}
{"sequence": "CTAACTAGGTCAAGGACAGTGAATCTCCGCACGC", "PBM binding z-score": 0.51}
{"sequence": "ACTATTAGGTGACTTAGGGCAACCGATACGACGC", "PBM binding z-score": 0.428}
{"sequence": "CCTACTGGGCCAAAAAGATCATTGATGCCGATAA", "PBM binding z-score": -0.155}
{"sequence": "CCAGACAGGTGAAAGGTAACTCGGTCTGGTACGC", "PBM binding z-score": -0.368}
{"sequence": "TCTAGTTGGTCAAAGGTCACACATTCGAAATGCG", "PBM binding z-score": 3.96}
{"sequence": "TCTAGTTGGTCGAAGGTCACACACTCGAAATGCG", "PBM binding z-score": 1.24}
{"sequence": "ATCTCTAGCTAACCAAGTTCAGTGAATGCCGAAC", "PBM binding z-score": 0.78}
{"sequence": "CGTCCAAGGTCAGCAAGTCAGTGAAAGCGACGTG", "PBM binding z-score": -0.297}
{"sequence": "ATCGAAAGGTCGATGTGAGTATAGAGAAAGGGAA", "PBM binding z-score": -0.178}
{"sequence": "TTACCAAGGTGAACGTCGTTGATCCCTCTGTAGA", "PBM binding z-score": -0.455}
{"sequence": "AGAACGAGGGCACGCTGAGTTGATAGCAGAGTAG", "PBM binding z-score": -0.551}
{"sequence": "CATACAGGGTCAGCTAGGCGAGAGTAGGGACGGC", "PBM binding z-score": -0.0386}
{"sequence": "CGTCCATGGTCAATGCTAGGTCAGTGAAAGCATT", "PBM binding z-score": 0.451}
{"sequence": "CCGACTGGTGCAGAAAGGTTACCATACCATCCGG", "PBM binding z-score": -0.181}
{"sequence": "ATACGTAGGTTAGCTGGGGTCATTCAGACTAGGC", "PBM binding z-score": 2.24}
{"sequence": "TCTAGTTGGTCACGGTGGTCACACACGACGGGTA", "PBM binding z-score": -0.00168}
{"sequence": "ATATGTAGGTTAAGGGTTATTCAGGTTGGTTCGC", "PBM binding z-score": 1.3}
{"sequence": "TCTGCTACGTCAGTTGGTCAGCTAACGAGCTGCC", "PBM binding z-score": -1.04}
{"sequence": "TCATATAGGTAAACAGGGGAAAGTCCGTAAGTTA", "PBM binding z-score": 0.283}
{"sequence": "ACTATTAGTTGAGACGAGGGCAACCGCTAGGTTG", "PBM binding z-score": -0.0789}
{"sequence": "TCTCTGAGGACACGAAAGGTCAGAGCTCGACATC", "PBM binding z-score": 3.1}
{"sequence": "CCTAATGGGCCACGAAAGGTCATTGATTCAGTGA", "PBM binding z-score": 4.82}
{"sequence": "TCTAGTTGGTCAAAGGTCACACGCTCGAAATGCG", "PBM binding z-score": 4.22}
{"sequence": "CCTATTGGGCCATCAGGTCATTGATATCAACGTT", "PBM binding z-score": 1.09}
{"sequence": "TGAATGAGGTTAAAGAGCAGGGAACGTGGCGTCG", "PBM binding z-score": -0.586}
{"sequence": "GTTCGGAGGACAAGGTCAGAGCTTTGTCCGTAGA", "PBM binding z-score": -0.204}
{"sequence": "TCATATAGGTAATACAGGTGAAAGCCGGCATCTA", "PBM binding z-score": 0.571}
{"sequence": "GCTTACGGGTCAAAGGTTATTGCATGAATAGAAT", "PBM binding z-score": 1.09}
{"sequence": "TCTAGTAGGTTACCAATGGGGCATTCAGCTTTCT", "PBM binding z-score": -0.049}
{"sequence": "CGAACGATGGCATGAGTTGATAGCAAATGCCGAT", "PBM binding z-score": -0.408}
{"sequence": "CCGACTGGGGCCGAAAGGTTACCATACCATCCGG", "PBM binding z-score": -0.0944}
{"sequence": "CGTCCAAGGTCAAAGGTCAGTTAAGAGATGACGG", "PBM binding z-score": 4.02}
{"sequence": "CCTAGCAGGCCAGGGTCACTCAAGCATTTCGCTT", "PBM binding z-score": -0.285}
{"system": "LXRb:RXRa (NR concentration 270 nM, RXRa partner concentration 90 nM)", "experiment": "PBM binding z-score (relative to random genomic background probes); higher = stronger binding; sequences stand for … in GC…GCGATTGACAGCGTAGAATGAAGG", "summary_of_the_method": "as §1"}
{"sequence": "ACTCGGAGGACAAGGGTCAGAGCTACGCCAGTGA", "PBM binding z-score": 1.6}
{"sequence": "AGAATTAGGTTATACGTAGATCAGGGAAGAAAGT", "PBM binding z-score": 0.628}
{"sequence": "ATATGTAGGTTATCGGTTCATTCAGTTTGCGCAT", "PBM binding z-score": 1.71}
{"sequence": "TCTGCTAGGTCAGTTGGTAAGCTAACGAGCTGCC", "PBM binding z-score": 0.157}
{"sequence": "ACTAGCAGGCCAAGGGTCACTCAGGATTAGTCCG", "PBM binding z-score": 2.69}
{"sequence": "CCTAGAAGGCCAGGGTCACTCAAGCATTTCGCTT", "PBM binding z-score": 2.02}
{"sequence": "ATCTCTAGGTAAAGTTCAGTGTAAGATCGATAGA", "PBM binding z-score": 1.55}
{"sequence": "CTAACTAGGTCAAGGACAGTGAATCTCCGCACGC", "PBM binding z-score": 1.58}
{"sequence": "ACTATTAGGTGACTTAGGGCAACCGATACGACGC", "PBM binding z-score": 0.142}
{"sequence": "CCTACTGGGCCAAAAAGATCATTGATGCCGATAA", "PBM binding z-score": -0.481}
{"sequence": "CCAGACAGGTGAAAGGTAACTCGGTCTGGTACGC", "PBM binding z-score": 0.702}
{"sequence": "TCTAGTTGGTCAAAGGTCACACATTCGAAATGCG", "PBM binding z-score": 5.35}
{"sequence": "TCTAGTTGGTCGAAGGTCACACACTCGAAATGCG", "PBM binding z-score": 3.38}
{"sequence": "ATCTCTAGCTAACCAAGTTCAGTGAATGCCGAAC", "PBM binding z-score": 0.261}
{"sequence": "CGTCCAAGGTCAGCAAGTCAGTGAAAGCGACGTG", "PBM binding z-score": 2.02}
{"sequence": "ATCGAAAGGTCGATGTGAGTATAGAGAAAGGGAA", "PBM binding z-score": 2}
{"sequence": "TTACCAAGGTGAACGTCGTTGATCCCTCTGTAGA", "PBM binding z-score": 1.01}
{"sequence": "AGAACGAGGGCACGCTGAGTTGATAGCAGAGTAG", "PBM binding z-score": 0.0516}
{"sequence": "CATACAGGGTCAGCTAGGCGAGAGTAGGGACGGC", "PBM binding z-score": 2.08}
{"sequence": "CGTCCATGGTCAATGCTAGGTCAGTGAAAGCATT", "PBM binding z-score": 0.222}
{"sequence": "CCGACTGGTGCAGAAAGGTTACCATACCATCCGG", "PBM binding z-score": 0.491}
{"sequence": "ATACGTAGGTTAGCTGGGGTCATTCAGACTAGGC", "PBM binding z-score": 4.72}
{"sequence": "TCTAGTTGGTCACGGTGGTCACACACGACGGGTA", "PBM binding z-score": 0.395}
{"sequence": "ATATGTAGGTTAAGGGTTATTCAGGTTGGTTCGC", "PBM binding z-score": 2.8}
{"sequence": "TCTGCTACGTCAGTTGGTCAGCTAACGAGCTGCC", "PBM binding z-score": -1.12}
{"sequence": "TCATATAGGTAAACAGGGGAAAGTCCGTAAGTTA", "PBM binding z-score": 0.925}
{"sequence": "ACTATTAGTTGAGACGAGGGCAACCGCTAGGTTG", "PBM binding z-score": 0.0826}
{"sequence": "TCTCTGAGGACACGAAAGGTCAGAGCTCGACATC", "PBM binding z-score": 2.98}
{"sequence": "CCTAATGGGCCACGAAAGGTCATTGATTCAGTGA", "PBM binding z-score": 4.5}
{"sequence": "TCTAGTTGGTCAAAGGTCACACGCTCGAAATGCG", "PBM binding z-score": 5.45}
{"sequence": "CCTATTGGGCCATCAGGTCATTGATATCAACGTT", "PBM binding z-score": 1.42}
{"sequence": "TGAATGAGGTTAAAGAGCAGGGAACGTGGCGTCG", "PBM binding z-score": 1.45}
{"sequence": "GTTCGGAGGACAAGGTCAGAGCTTTGTCCGTAGA", "PBM binding z-score": 0.904}
{"sequence": "TCATATAGGTAATACAGGTGAAAGCCGGCATCTA", "PBM binding z-score": 1.21}
{"sequence": "GCTTACGGGTCAAAGGTTATTGCATGAATAGAAT", "PBM binding z-score": 5.81}
{"sequence": "TCTAGTAGGTTACCAATGGGGCATTCAGCTTTCT", "PBM binding z-score": 1.37}
{"sequence": "CGAACGATGGCATGAGTTGATAGCAAATGCCGAT", "PBM binding z-score": -0.556}
{"sequence": "CCGACTGGGGCCGAAAGGTTACCATACCATCCGG", "PBM binding z-score": 1.08}
{"sequence": "CGTCCAAGGTCAAAGGTCAGTTAAGAGATGACGG", "PBM binding z-score": 6.65}
{"sequence": "CCTAGCAGGCCAGGGTCACTCAAGCATTTCGCTT", "PBM binding z-score": 1.95}
